“And” between values parts separate entries of the source, which are not always exact repeats. Identical values can stand only once. The whole screen tested about 5,500 compounds, of which about 2,000 (36%) were called active. About 18% were inconclusive and are not listed. Cut-off read from the data, not from the text of the source: active = normalized growth mostly below about 0.91 (no sharp cut-off); inconclusive = no clear call, values can overlap the other calls; inactive = mostly above about 0.92. The list shows a part of the results.
Test: chemical genetic growth profiling, strain panel (AID 1159580);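 note: tested at 20 µM; growth read once vehicle control cultures reached saturation at 30 °C; 1 = growth at the plate median or of vehicle wells; lower values mean less growth of the strain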
Details: growth OD

Measured: normalized growth

O=C(O)c1cccnc1C(=O)O
inactive: S. cerevisiae deletion strains, locus YJR066W, strain TOR1, stronger effect = lower value 0.979 | S. cerevisiae deletion strains, locus YJR075W, strain HOC1, stronger effect = lower value 1.08 | S. cerevisiae deletion strains, locus YKL009W, strain mrt4, stronger effect = lower value 1.03 | S. cerevisiae deletion strains, locus YKL068W, stronger effect = lower value 0.982 | S. cerevisiae deletion strains, locus YKL085W, strain MDH1 (second series), stronger effect = lower value 0.982 | S. cerevisiae deletion strains, locus YKL085W, strain MDH1, stronger effect = lower value 0.982 | S. cerevisiae deletion strains, locus YKL160W, strain elf1, stronger effect = lower value 0.999 | S. cerevisiae deletion strains, locus YKL190W, strain CNB1, stronger effect = lower value 1.01 | S. cerevisiae deletion strains, locus YKR001C, strain vps1, stronger effect = lower value 0.986 | S. cerevisiae deletion strains, locus YKR026C, strain gcn3, stronger effect = lower value 0.981 | S. cerevisiae deletion strains, locus YKR091W, strain srl3, stronger effect = lower value 0.999 | S. cerevisiae deletion strains, locus YLL001W, strain dnm1, stronger effect = lower value 1.04 | S. cerevisiae deletion strains, locus YLL026W, stronger effect = lower value 1.01 | S. cerevisiae deletion strains, locus YLL041C, strain sdh2, stronger effect = lower value 1 | S. cerevisiae deletion strains, locus YLR027C, strain aat2, stronger effect = lower value 1.01 | S. cerevisiae deletion strains, locus YLR039C, strain RIC1, stronger effect = lower value 1.08 | S. cerevisiae deletion strains, locus YLR058C, strain SHM2, stronger effect = lower value 1.02 | S. cerevisiae deletion strains, locus YLR102C, strain apc9, stronger effect = lower value 0.985 | S. cerevisiae deletion strains, locus YLR113W, strain HOG1, stronger effect = lower value 0.996 | S. cerevisiae deletion strains, locus YLR221C, strain rsa3, stronger effect = lower value 1.04 | S. cerevisiae deletion strains, locus YLR258W, strain gsy2, stronger effect = lower value 1.01 | S. cerevisiae deletion strains, locus YLR262C, strain YPT6 (second series), stronger effect = lower value 1.01 | S. cerevisiae deletion strains, locus YLR262C, strain YPT6, stronger effect = lower value 1.09 | S. cerevisiae deletion strains, locus YLR268W, strain sec22, stronger effect = lower value 1.01 | S. cerevisiae deletion strains, locus YLR320W, strain mms22, stronger effect = lower value 1.04 | S. cerevisiae deletion strains, locus YLR330W, strain CHS5, stronger effect = lower value 1.01 | S. cerevisiae deletion strains, locus YLR342W, strain FKS1 (second series), stronger effect = lower value 1.01 | S. cerevisiae deletion strains, locus YLR342W, strain FKS1, stronger effect = lower value 1.01 | S. cerevisiae deletion strains, locus YLR357W, strain rsc2, stronger effect = lower value 0.987 | S. cerevisiae deletion strains, locus YLR370C, strain arc18, stronger effect = lower value 0.984 | S. cerevisiae deletion strains, locus YLR371W, strain rom2, stronger effect = lower value 0.986 | S. cerevisiae deletion strains, locus YLR384C, strain iki3, stronger effect = lower value 1.01 | S. cerevisiae deletion strains, locus YLR418C, strain cdc73, stronger effect = lower value 1.04 | S. cerevisiae deletion strains, locus YML016C, strain PPZ1, stronger effect = lower value 1.01 | S. cerevisiae deletion strains, locus YML032C, strain rad52, stronger effect = lower value 1.01 | S. cerevisiae deletion strains, locus YML120C, strain ndi1, stronger effect = lower value 1 | S. cerevisiae deletion strains, locus YML124C, strain tub3, stronger effect = lower value 0.989 | S. cerevisiae deletion strains, locus YMR058W, strain fet3, stronger effect = lower value 1 | S. cerevisiae deletion strains, locus YMR078C, strain ctf18, stronger effect = lower value 0.99 | S. cerevisiae deletion strains, locus YMR125W, strain sto1, stronger effect = lower value 1 | S. cerevisiae deletion strains, locus YMR129W, stronger effect = lower value 0.987 | S. cerevisiae deletion strains, locus YMR205C, strain PFK2, stronger effect = lower value 0.988 | S. cerevisiae deletion strains, locus YMR223W, strain ubp8, stronger effect = lower value 1.01 | S. cerevisiae deletion strains, locus YMR231W, strain pep5, stronger effect = lower value 0.996 | S. cerevisiae deletion strains, locus YMR307W, strain GAS1, stronger effect = lower value 1.02 and 0.993 | S. cerevisiae deletion strains, locus YNL067W, strain RPL9B, stronger effect = lower value 1.06 | S. cerevisiae deletion strains, locus YNL071W, strain lat1, stronger effect = lower value 0.998 | S. cerevisiae deletion strains, locus YNL128W, strain TEP1, stronger effect = lower value 1.03 and 1.01 | S. cerevisiae deletion strains, locus YNL175C, strain NOP13, stronger effect = lower value 1.02 | S. cerevisiae deletion strains, locus YNL183C, strain NPR1, stronger effect = lower value 0.934 | S. cerevisiae deletion strains, locus YNL197C, strain WHI3, stronger effect = lower value 1.01 | S. cerevisiae deletion strains, locus YNL209W, strain ssb2, stronger effect = lower value 0.994 | S. cerevisiae deletion strains, locus YNL224C, strain SQS1, stronger effect = lower value 0.998 | S. cerevisiae deletion strains, locus YNL233W, strain BNI4, stronger effect = lower value 1.06 | S. cerevisiae deletion strains, locus YNL248C, strain rpa49, stronger effect = lower value 0.997 | S. cerevisiae deletion strains, locus YNL250W, strain rad50, stronger effect = lower value 0.984 | S. cerevisiae deletion strains, locus YNL271C, strain bni1, stronger effect = lower value 0.962 | S. cerevisiae deletion strains, locus YNL298W, strain CLA4, stronger effect = lower value 0.977 | S. cerevisiae deletion strains, locus YNL307C, strain MCK1, stronger effect = lower value 1.01 | S. cerevisiae deletion strains, locus YNL322C, strain KRE1 (second series), stronger effect = lower value 0.985 | S. cerevisiae deletion strains, locus YNL322C, strain KRE1, stronger effect = lower value 1.01 | S. cerevisiae deletion strains, locus YNR049C, strain mso1, stronger effect = lower value 0.989 | S. cerevisiae deletion strains, locus YNR052C, strain pop2, stronger effect = lower value 0.996 | S. cerevisiae deletion strains, locus YOL006C, strain TOP1, stronger effect = lower value 1.11 | S. cerevisiae deletion strains, locus YOL012C, strain htz1 1.66 | S. cerevisiae deletion strains, locus YOL147C, strain pex11, stronger effect = lower value 0.99 | S. cerevisiae deletion strains, locus YOR001W, strain rrp6, stronger effect = lower value 1.04 | S. cerevisiae deletion strains, locus YOR061W, strain CKA2, stronger effect = lower value 1.02 | S. cerevisiae deletion strains, locus YOR069W, strain VPS5, stronger effect = lower value 1.02 | S. cerevisiae deletion strains, locus YOR070C, strain gyp1, stronger effect = lower value 0.998 | S. cerevisiae deletion strains, locus YOR080W, strain dia2, stronger effect = lower value 0.974 | S. cerevisiae deletion strains, locus YOR083W, strain WHI5 (second series), stronger effect = lower value 1.03 | S. cerevisiae deletion strains, locus YOR083W, strain WHI5, stronger effect = lower value 0.945 | S. cerevisiae deletion strains, locus YOR106W, strain vam3, stronger effect = lower value 0.991 | S. cerevisiae deletion strains, locus YOR136W, strain idh2, stronger effect = lower value 1.02 | S. cerevisiae deletion strains, locus YOR144C, strain elg1, stronger effect = lower value 0.979 | S. cerevisiae deletion strains, locus YOR184W, strain ser1, stronger effect = lower value 0.998 | S. cerevisiae deletion strains, locus YOR231W, strain MKK1, stronger effect = lower value 1.03 | S. cerevisiae deletion strains, locus YOR265W, strain rbl2, stronger effect = lower value 0.989 | S. cerevisiae deletion strains, locus YOR270C, strain vph1, stronger effect = lower value 0.984 | S. cerevisiae deletion strains, locus YOR290C, strain snf2, stronger effect = lower value 0.987 | S. cerevisiae deletion strains, locus YOR316C, strain cot1, stronger effect = lower value 0.993 | S. cerevisiae deletion strains, locus YPL051W, strain arl3, stronger effect = lower value 1.02 | S. cerevisiae deletion strains, locus YPL055C, strain LGE1, stronger effect = lower value 1.11 | S. cerevisiae deletion strains, locus YPL078C, strain atp4, stronger effect = lower value 1.05 | S. cerevisiae deletion strains, locus YPL106C, strain sse1, stronger effect = lower value 1.06 | S. cerevisiae deletion strains, locus YPL240C, strain hsp82, stronger effect = lower value 0.994 | S. cerevisiae deletion strains, locus YPL256C, strain CLN2, stronger effect = lower value 1 | S. cerevisiae deletion strains, locus YPR119W, strain clb2, stronger effect = lower value 0.988 | S. cerevisiae deletion strains, locus YPR141C, strain kar3, stronger effect = lower value 0.978 | S. cerevisiae deletion strains, locus YPR163C, strain tif3, stronger effect = lower value 0.996 | S. cerevisiae deletion strains, locus YPR167C, strain met16, stronger effect = lower value 0.983 | S. cerevisiae deletion strains, strain wtn01, stronger effect = lower value 0.997 | S. cerevisiae strains, strain wild type, stronger effect = lower value 1.02

From PubChem BioAssay AID1159580 (chemical genetic matrix, 2015)
